In ChEMBL document CHEMBL3988442, “University of Dundee, Small-Polar-MMV Screening Library” (2021):
For some of these results: Measured potencies and affinities stand elsewhere.

How the values were obtained:
Design in all cases: scale not given: direction of the effect not stated beside the values
[1] = biological target: Protein translocase subunit SecA (Escherichia coli (strain K12)) (UniProt P10408); test: Assay to Identify E. coli SecA ATPase Inhibitors; format: functional; conditions: 30 µM
[2] = biological target: T1, Ubiquitin-activating enzyme e1, putative (Leishmania donovani (strain BPK282A1)) (UniProt E9BSI1); test: Leishmania donovani Ubiquitin Activating Enzyme (LdE1); format: functional; conditions: 30 µM
T1 sequence (whole entry): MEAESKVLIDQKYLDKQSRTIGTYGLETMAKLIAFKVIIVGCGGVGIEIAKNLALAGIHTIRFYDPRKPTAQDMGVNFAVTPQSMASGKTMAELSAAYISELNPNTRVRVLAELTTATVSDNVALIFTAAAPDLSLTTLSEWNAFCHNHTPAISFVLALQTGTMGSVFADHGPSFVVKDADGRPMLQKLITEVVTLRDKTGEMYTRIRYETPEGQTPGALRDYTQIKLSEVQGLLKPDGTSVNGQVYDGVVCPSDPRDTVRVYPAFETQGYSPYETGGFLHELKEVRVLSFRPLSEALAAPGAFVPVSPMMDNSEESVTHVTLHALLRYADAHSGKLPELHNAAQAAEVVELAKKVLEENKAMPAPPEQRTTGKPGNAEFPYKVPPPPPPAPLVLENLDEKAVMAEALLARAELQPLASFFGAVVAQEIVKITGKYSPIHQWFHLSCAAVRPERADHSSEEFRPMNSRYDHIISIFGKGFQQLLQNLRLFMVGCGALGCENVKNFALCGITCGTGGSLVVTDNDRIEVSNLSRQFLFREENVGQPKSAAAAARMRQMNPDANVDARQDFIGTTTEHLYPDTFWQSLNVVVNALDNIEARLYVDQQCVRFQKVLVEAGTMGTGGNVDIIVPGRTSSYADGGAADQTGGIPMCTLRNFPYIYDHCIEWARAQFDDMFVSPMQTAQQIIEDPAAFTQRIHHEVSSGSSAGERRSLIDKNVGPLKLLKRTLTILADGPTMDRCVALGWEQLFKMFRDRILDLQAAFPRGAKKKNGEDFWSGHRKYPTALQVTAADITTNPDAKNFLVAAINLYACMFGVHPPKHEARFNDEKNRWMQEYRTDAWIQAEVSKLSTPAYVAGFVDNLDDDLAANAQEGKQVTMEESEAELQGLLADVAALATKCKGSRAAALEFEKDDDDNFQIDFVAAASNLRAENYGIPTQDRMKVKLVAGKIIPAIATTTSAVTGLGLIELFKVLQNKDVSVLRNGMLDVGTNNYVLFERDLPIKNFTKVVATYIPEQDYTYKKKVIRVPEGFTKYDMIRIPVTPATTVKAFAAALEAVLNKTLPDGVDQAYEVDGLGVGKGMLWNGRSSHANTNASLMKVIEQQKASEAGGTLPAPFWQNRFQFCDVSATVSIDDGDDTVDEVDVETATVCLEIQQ

[3] = biological target: AMP-activated protein kinase, AMPK (Homo sapiens) (UniProt P54646+O43741+P54619+Q9UGJ0+Q9Y478+Q13131+Q9UGI9); test: AMP-dependent Kinase enzyme assay. An in vitro enzyme assay that detects ADP turnover that is directly proportional to AMPK activity. This uses naive AMPK that is activated during the assay with MK-8722; format: functional; conditions: 30 µM
[4] = biological target: Sialic acid-binding Ig-like lectin 9 (Homo sapiens) (UniProt Q9Y336); test: Hs-Siglec9 ALPHAscreen SOP 20170721; conditions: 10 µM
Trypanosoma cruzi = test: Trypanosoma cruzi phosphomannomutase and mannose-1-phosphate guanylyltransferase assay; format: functional; conditions: 10 µM
[5] = biological target: T2, Arginase-2, mitochondrial (Homo sapiens) (UniProt P78540); test: in vitro enzyme assay to detect the production of urea directly proportional to the activity of Arginase II; format: functional; conditions: 33.3 µM; further: in the data most compounds retested in dose-response had high values
T2 sequence (whole entry): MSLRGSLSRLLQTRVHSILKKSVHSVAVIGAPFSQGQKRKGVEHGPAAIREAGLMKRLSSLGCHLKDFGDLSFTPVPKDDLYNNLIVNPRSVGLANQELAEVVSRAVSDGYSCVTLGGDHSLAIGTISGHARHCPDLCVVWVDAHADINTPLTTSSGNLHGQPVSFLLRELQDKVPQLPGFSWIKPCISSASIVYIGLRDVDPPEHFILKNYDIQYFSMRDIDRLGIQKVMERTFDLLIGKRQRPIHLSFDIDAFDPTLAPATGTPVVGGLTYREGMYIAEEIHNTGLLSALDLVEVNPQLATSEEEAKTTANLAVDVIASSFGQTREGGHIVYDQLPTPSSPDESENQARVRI

[6] = biological target: T3, Proteasome subunit beta (Trypanosoma cruzi) (UniProt O96673); test: Trypanosoma cruzi proteasome chymotrypsin-like activity (TcProtChymo) assay.; further: in the data most compounds retested in dose-response had high values; format: functional; conditions: 9.37 µM
T3 sequence (whole entry): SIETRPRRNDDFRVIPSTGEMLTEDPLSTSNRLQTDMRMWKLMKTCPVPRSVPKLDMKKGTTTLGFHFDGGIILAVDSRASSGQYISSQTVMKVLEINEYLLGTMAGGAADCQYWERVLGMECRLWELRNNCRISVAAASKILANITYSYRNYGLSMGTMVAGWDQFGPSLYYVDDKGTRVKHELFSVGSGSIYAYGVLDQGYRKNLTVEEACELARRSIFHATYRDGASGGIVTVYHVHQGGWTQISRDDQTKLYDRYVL

Homo sapiens = species: Homo sapiens; test: To identify inhibition of the IFN signalling (Jak-Stat) pathway via expression of an eGFP reporter gene under the control of an IFN-stimulated response element (ISRE) containing MxA promoter.; format: functional; conditions: 30 µM
[7] = biological target: T4, Tyrosyl-tRNA synthetase, putative (Trypanosoma cruzi (strain CL Brener)) (UniProt Q4DSP6); test: Trypanosoma cruzi tyrosyl tRNA synthetase (TcYRS) _High Tyrosine SOP; format: functional; conditions: 30 µM; further: in the data most compounds retested in dose-response had high values
T4 sequence (whole entry): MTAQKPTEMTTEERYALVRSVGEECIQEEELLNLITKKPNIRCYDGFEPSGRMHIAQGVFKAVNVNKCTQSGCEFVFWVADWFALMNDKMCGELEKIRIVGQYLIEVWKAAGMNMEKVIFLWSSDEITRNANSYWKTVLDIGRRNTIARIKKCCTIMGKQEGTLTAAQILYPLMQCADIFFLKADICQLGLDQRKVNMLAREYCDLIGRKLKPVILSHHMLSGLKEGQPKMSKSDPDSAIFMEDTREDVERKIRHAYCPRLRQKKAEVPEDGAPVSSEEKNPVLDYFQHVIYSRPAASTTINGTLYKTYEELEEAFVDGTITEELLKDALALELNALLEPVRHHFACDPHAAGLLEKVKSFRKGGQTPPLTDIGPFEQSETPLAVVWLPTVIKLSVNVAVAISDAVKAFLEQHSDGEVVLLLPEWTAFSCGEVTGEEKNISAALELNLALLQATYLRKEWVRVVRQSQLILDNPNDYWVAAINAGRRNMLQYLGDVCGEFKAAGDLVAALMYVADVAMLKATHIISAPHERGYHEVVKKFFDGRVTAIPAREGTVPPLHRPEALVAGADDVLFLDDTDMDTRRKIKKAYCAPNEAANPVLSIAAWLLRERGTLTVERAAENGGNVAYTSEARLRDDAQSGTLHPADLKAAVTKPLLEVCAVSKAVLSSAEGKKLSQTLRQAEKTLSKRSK

[8] = biological target: T4, Tyrosyl-tRNA synthetase, putative (Trypanosoma cruzi (strain CL Brener)); test: Trypanosoma cruzi tyrosyl tRNA synthetase (TcYRS) SOP; format: functional; conditions: 30 µM
[9] = biological target: Chromo domain-containing protein 1 (Saccharomyces cerevisiae (strain ATCC 204508 / S288c) (Baker's yeast)) (UniProt P32657); test: ScCHD-1 Enzyme Inhibition Assay; format: functional; conditions: 30 µM; further: in the data most compounds retested in dose-response had high values
Sequence of Chromo domain-containing protein 1 (Saccharomyces cerevisiae (strain ATCC 204508 / S288c) (Baker's yeast)) (P32657 whole entry, the tested form may be a part): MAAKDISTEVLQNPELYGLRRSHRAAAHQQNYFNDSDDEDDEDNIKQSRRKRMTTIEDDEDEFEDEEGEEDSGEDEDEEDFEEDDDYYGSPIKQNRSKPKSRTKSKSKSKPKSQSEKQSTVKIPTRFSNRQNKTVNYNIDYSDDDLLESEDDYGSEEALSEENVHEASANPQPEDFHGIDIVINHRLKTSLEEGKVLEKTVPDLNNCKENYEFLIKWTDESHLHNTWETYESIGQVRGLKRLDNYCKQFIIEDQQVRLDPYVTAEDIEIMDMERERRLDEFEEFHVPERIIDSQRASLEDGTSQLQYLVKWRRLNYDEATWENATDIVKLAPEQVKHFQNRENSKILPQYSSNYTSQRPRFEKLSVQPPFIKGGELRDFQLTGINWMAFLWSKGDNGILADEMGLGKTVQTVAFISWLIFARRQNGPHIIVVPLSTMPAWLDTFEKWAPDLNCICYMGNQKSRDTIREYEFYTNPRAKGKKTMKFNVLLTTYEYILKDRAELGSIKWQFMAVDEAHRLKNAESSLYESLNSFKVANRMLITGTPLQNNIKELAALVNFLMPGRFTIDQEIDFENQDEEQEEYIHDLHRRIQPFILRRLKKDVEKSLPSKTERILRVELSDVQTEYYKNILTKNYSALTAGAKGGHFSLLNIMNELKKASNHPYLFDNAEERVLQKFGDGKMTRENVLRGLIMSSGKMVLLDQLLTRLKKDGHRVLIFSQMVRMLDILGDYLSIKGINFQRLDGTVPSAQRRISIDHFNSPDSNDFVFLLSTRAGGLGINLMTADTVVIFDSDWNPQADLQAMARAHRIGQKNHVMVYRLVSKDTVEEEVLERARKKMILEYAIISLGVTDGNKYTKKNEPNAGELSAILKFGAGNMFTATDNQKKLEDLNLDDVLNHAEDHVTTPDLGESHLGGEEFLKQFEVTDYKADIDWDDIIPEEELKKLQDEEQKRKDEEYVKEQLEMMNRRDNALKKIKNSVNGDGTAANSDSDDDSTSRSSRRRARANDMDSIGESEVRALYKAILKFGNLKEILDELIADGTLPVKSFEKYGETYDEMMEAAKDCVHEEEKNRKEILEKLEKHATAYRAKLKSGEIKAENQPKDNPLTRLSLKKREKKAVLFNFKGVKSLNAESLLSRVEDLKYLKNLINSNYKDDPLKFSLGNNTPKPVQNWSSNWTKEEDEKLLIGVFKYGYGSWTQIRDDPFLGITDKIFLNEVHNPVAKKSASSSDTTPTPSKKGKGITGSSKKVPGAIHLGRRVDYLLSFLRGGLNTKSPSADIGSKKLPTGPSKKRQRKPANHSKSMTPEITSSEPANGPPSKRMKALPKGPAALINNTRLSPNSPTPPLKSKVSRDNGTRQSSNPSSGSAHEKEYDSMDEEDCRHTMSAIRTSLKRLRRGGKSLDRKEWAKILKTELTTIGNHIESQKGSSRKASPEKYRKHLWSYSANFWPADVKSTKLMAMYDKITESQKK

Sequence of Protein translocase subunit SecA (Escherichia coli (strain K12)) (P10408 whole entry): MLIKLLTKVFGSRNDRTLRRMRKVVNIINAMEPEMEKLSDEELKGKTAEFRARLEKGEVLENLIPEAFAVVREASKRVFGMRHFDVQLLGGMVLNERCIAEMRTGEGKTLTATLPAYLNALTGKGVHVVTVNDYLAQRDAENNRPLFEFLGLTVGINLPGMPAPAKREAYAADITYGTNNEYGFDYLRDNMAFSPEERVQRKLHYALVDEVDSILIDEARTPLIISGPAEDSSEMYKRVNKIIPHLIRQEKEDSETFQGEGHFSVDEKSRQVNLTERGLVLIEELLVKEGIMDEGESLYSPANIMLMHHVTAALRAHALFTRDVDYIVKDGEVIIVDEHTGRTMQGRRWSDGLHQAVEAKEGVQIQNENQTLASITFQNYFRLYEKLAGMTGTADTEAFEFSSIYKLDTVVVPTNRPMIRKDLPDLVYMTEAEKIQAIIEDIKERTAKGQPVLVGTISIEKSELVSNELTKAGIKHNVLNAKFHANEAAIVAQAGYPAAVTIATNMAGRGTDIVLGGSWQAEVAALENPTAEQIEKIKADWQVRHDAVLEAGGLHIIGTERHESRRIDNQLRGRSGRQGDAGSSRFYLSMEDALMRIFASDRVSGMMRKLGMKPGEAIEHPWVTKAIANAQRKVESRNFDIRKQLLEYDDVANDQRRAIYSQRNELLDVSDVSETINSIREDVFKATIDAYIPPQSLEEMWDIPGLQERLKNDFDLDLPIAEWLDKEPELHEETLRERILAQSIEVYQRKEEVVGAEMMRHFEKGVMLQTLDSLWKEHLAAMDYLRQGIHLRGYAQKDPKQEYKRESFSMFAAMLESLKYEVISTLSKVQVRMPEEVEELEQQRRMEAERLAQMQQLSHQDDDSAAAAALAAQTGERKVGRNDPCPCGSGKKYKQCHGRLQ
Sequence of Sialic acid-binding Ig-like lectin 9 (Homo sapiens) (Q9Y336 whole entry): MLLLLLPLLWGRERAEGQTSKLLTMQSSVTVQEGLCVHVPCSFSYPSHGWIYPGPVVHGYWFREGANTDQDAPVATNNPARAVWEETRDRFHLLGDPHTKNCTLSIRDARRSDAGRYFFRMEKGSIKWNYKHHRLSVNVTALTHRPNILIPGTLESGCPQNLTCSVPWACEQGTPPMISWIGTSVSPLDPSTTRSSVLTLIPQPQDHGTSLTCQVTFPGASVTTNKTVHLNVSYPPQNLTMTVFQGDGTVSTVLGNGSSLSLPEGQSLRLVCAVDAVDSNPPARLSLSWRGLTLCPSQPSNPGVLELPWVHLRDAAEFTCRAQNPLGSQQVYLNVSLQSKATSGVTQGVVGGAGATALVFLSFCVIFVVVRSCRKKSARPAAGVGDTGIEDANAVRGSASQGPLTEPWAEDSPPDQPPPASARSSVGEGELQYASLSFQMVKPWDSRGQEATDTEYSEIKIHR

Row | Compound | Percent Effect [1] [%] | Percent Effect [2] [%] | Percent Effect [3] [%] | Percent Effect [4] [%] | Percent Effect (Trypanosoma cruzi) [%] | Percent Effect [5] [%] | Percent Effect [6] [%] | Percent Effect (Homo sapiens) [%] | Percent Effect [7] [%] | Percent Effect [8] [%] | Percent Effect [9] [%]
1 | CN1CCCC1CNC(=O)c1nnn(-c2ccc(F)cc2)c1C1CC1 (stereo not drawn) | -5.49 | 0 | 1.3 | 3.88 | -5.86 | 0 | 8.2 | 10.9 | 4.95 | 3.66 | -4.68
2 | Cc1cnn(C2CN(CC(O)c3ccc(F)cc3)C2)c1 (stereo not drawn) | 1.74 | -2.67 | -7.34 | 3.97 | 2.82 | 8.33 | 3.31 | 17.9 | 6.01 | 13.6 | 105
3 | Cc1nccnc1N1CCC2(CCCN(C3CCOCC3)C2=O)C1 (stereo not drawn) | -7.49 | -2.74 | 0.961 | -4.09 | -5.56 | 0 | -1.63 | 27.4 | 0 | -3.7 | 0.0613
4 | Cc1ncc(CNC(=O)CCOc2ccccc2)c(C2CCCN2C)n1 (stereo not drawn) | -0.839 | -1.35 | 18.7 | 7.48 | -6.32 | 3.02 | 6.08 | 12.3 | 1.07 | 1.3 | -1.9
5 | Cc1cnc(NC(=O)N2CCCC2)s1 | -4.49 | 2.7 | -1.71 | 2.98 | 8.5 | -0.744 | 15.4 | 6.72 | 1.07 | 3.7 | 1.48
6 | CC(CNC(=O)N1CCSCC1)Cc1cccs1 (stereo not drawn) | -4.11 | 0 | 0.113 | -1.72 | -0.195 | -2.08 | 5.83 | 1.53 | 4.95 | 6.1 | -3.96
7 | CCc1c(C(=O)NCC(=O)OCC2CC2)cnn1-c1ccc(C)cc1 | -5.86 | 22.8 | 2.14 | -2.84 | 9.54 | 0.38 | 10.7 | 29 | 6.4 | 24.1 | -9.54
8 | CN(Cc1nnc(C2CC2)n1C)C1CCN(Cc2ccccc2F)C1 (stereo not drawn) | -3.03 | -5.48 | -2.94 | 2.42 | 2.18 | -3.19 | 10.4 | -27.4 | 0 | 8.64 | -4.72
